Compounds with a hit are over-represented: about 3% of the library has one in this group of screens.
Caspase-1 inhib: allosteric or competitive inhibitors of human caspase-1; P29466; Caspase-1 enzyme, Ac-WEHD-AFC fluorogenic rate; Potency, µM (doses to about 57.5 µM), for the others: top-dose activity change, negative = inhibition, hits mostly inhibitors; 75,000 compounds, 0.03% hits; AID 900;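 also: plate controls were vehicle for no effect and no substrate for full effect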
ALOX15 inhib: 15-hLO (ALOX15) enzyme inhibition | purified 15hLO-1, xylenol orange hydroperoxide absorbance | AID 887 | P16050 | Potency, µM (top dose mostly 57.1 µM), without a hit: at the top dose activity change, negative = inhibition, most hits filed as inhibitors | 74,000 compounds, 1.4% hits; also: % is scaled to controls: 0 for no effect and ±100 for the full control effect; nearly all actives have a fitted effect of over 55% in size
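Purified human 15hLO-1 (40 nM) in 25 mM Hepes pH 7.5, 0.01% Triton X-100, preincubated 15 min RT with compound, then 50 uM arachidonic acid for 6 min. Hydroperoxide read by ferrous/xylenol orange, 30 min; 573/405 nm absorbance ratio gave progress.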
TSHR ag: TSH receptor (human) agonism; AID 926; P16473; 73,000 compounds, 0.48% hits; Potency, µM (doses to about 57.1 µM), for inactives: top-dose activation, hits mostly activators; HEK293-CNG-TSHR cells (CNG channel as cAMP sensor), membrane potential dye, cAMP; active = well fitted activation curve with a large enough effect in the main read-out, with a control signal flat, not every such curve was filed as active; inconclusive = small, poorly fitted or top-dose-only effect, or a change in a side signal; inactive = no such curve, though single readings can be large or run the other way; % of control where 0% means no effect;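 also: the control signal comes from parental cells without the receptor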
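HEK 293 cells stably expressing TSHR and a cAMP-gated CNG channel; parental CNG-only cells as counterscreen. Cells preloaded 60 min with membrane potential dye plus 100 uM RO 20-1724, then compound 30 min; fluorescence read at 590 nm.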
HEK293 cAMP cs: counter-screen for TSHR agonists: cAMP increase in parental HEK293 | parental HEK293 CNG cAMP sensor, membrane potential fluorescence | Potency, µM (doses to about 57.1 µM), for the others: at the highest dose activation, hits mostly activators | 73,000 compounds, 2.5% hits; also: % of control where 0% means no effect; nearly all actives have a fitted effect of over 55% in size
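Parental HEK 293 cells stably expressing a modified CNG channel (no TSHR) report cAMP rise as membrane depolarization. Membrane potential dye with 100 uM RO 20-1724 was loaded for 60 min at room temperature, then compound added for 30 min; fluorescence read at 590 nm.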
15-hLO-2 inh: inhibitors of human 15-lipoxygenase 2 (ALOX15B); O15296; purified 15hLO-2, xylenol orange hydroperoxide absorbance; Potency, µM (doses to about 57.1 µM), inactives show at the top dose activity change, negative = inhibition, hits mostly inhibitors; 110,000 compounds, 0.56% hits; also: % is scaled to controls: 0 for no effect and ±100 for the full control effect; nearly all actives have a fitted effect of over 60% in size
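Read-out: hydroperoxide product oxidises ferrous iron, measured as xylenol orange complex via the 573-to-405 nm absorbance ratio after 30 min. Reaction: 50 nM enzyme, 15 min compound preincubation, 45 uM arachidonic acid, 90 min RT, Hepes pH 7.5 with Triton X-100.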
Caspase-7 inhib: allosteric or competitive inhibitors of human caspase-7; P55210; recombinant caspase-7, Ac-DEVD-AFC fluorescence rate; Potency, µM (highest dose often 57.5 µM), inactives show at the top dose activity change, negative = inhibition, actives largely listed as inhibitors; 75,000 compounds, 0.02% hits; AID 889; active = well fitted inhibition curve with a large enough effect in the main read-out, with a control signal flat, not every such curve was filed as active; inconclusive = small, poorly fitted or top-dose-only effect, or a change in a side signal; also: % of control where 0% means no effect
An asterisk follows results filed as active; ? = inconclusive; · = no result shown; [ ] = another dose, or the depositor's remark. Unless noted, calls follow the shape of the dose curve; as a rule, active = well fitted curve in the direction sought with a large enough effect; inconclusive = small, poorly fitted or top-dose-only effect, or another doubt; inactive = no such curve, though single readings can be large; an effect the other way counts as inactive or inconclusive. Potency is read from the fitted curve at half-maximal effect.

SMILES	Caspase-1 inhib	ALOX15 inhib	TSHR ag	HEK293 cAMP cs	15-hLO-2 inh	Caspase-7 inhib
CCOC(=O)c1c(C)n(CCNC(C)=O)c2ccc(O)cc12	·	·	·	·	-2.3%	·
c1ccc(-c2ccc(-c3cnc4n3CCCCC4)cc2)cc1	·	·	·	·	29.2%	·
O=c1c(-c2ccc(Cl)cc2)nc2cnc(N3CCNCC3)nc2n1Cc1cccs1	·	?	-8.8%	11.0%	27.7%	?
Cc1noc(C)c1C(=O)OCC(=O)c1cc(C)n(Cc2ccccc2Cl)c1C	-4.3%	2.9%	?	25.1µM*	4.0%	-4.9%
Nc1ncnc2c1ncn2[C@H]1O[C@@H](C(=O)OCCO)[C@@H](O)[C@H]1O	-2.4%[11.5 µM]	4.2%[11.4 µM]	14.0%[11.4 µM]	0.0%[11.4 µM]	-4.7%[11.4 µM]	1.7%[11.5 µM]
C[C@@H]1C=C[C@](Cc2ccccc2)(C(=O)NCCc2c[nH]c3ccccc23)N1C(=O)c1ccccc1	-0.9%	-18.4%	?	2.51µM*	-16.8%	-6.7%
CS(=O)(=O)N1CCC2(CCN(C(=O)Nc3cccc(F)c3)CC2)CC1	-2.2%	7.4%	-0.7%	-7.2%	-0.6%	-1.2%
CC1CCCC2(C1)NC(=S)c1c(sc3c1CCCC3)N2 (stereo not drawn)	·	·	·	·	12.6µM*	·
Cc1cc(C)c2nc(-c3ccccn3)cc(C(=O)NCc3ccco3)c2c1	-2.0%	-13.9%	?	25.1µM*	-8.0%	-9.5%
Cc1cc(NC(=O)CCCC(=O)N(CC(=O)NC2CCCCC2)c2ccccc2)no1	-13.5%	25.1µM*	?	?	5.7%	-12.1%
Cc1ccc2c(c1)c1ncnc(N3CCN(c4ccccc4)CC3)c1n2C	-5.9%	-4.2%	?	25.1µM*	21.0%	-6.6%
O=C(O)CCc1ccc(-c2ccc(Br)cc2)n1Cc1ccco1	-8.6%	15.8µM*	1.6%	4.9%	-8.8%	-16.2%
C[C@@H]1C=C[C@](Cc2ccccc2)(C(=O)NCCCNc2ncc(C(F)(F)F)cc2Cl)N1C(=O)c1ccccc1	0.3%	-21.1%	?	25.1µM*	-1.4%	-5.2%
C=CCn1c(=O)c(C(=O)NCCNCC)c(O)c2ccccc21	1.1%	15.0%	?	12.6µM*	7.9%	1.8%
Cc1noc(C)c1-c1cc(N(C)Cc2ccco2)ncn1	-3.3%	?	2.3%	-4.6%	-1.1%	-8.4%
COC(=O)[C@@]1(Cc2ccccc2)C=C[C@@H](C)N1C(=O)c1ccccc1	-2.6%	?	?	31.6µM*	13.2%	-6.3%
COc1ccc(-n2nc(C(=O)Nc3ccc4c(c3)OCO4)c3ccccc3c2=O)cc1	-0.2%	-5.1%	?	15.8µM*	-5.9%	-3.1%
O=c1cnc2cnc(Nc3ccccc3)nc2n1Cc1cccs1	?	-9.0%	?	12.6µM*	12.2%	-27.2%
CCCCOC(=O)CSc1nc2c(cc1C#N)C(=O)CC(C)(C)C2	-2.1%	-27.0%	?	20µM*	1.0%	-1.1%
Nc1ncnc2nc(-c3ccc(N4CCOCC4)nc3)cc(-c3cccc(Br)c3)c12	·	10µM*	?	?	46.0%	?
Cc1cc(C)cc(N(CC(=O)NC2CCCCC2)C(=O)c2ccc(C)s2)c1	·	·	·	·	-10.6%	·
O=C(O)[C@@H]1[C@@H]2O[C@H]([C@@H](Br)[C@H]2Br)[C@H]1C(=O)O	-1.2%[11.5 µM]	8.0%[11.4 µM]	?	?	9.1%[11.4 µM]	1.6%[11.5 µM]
Cc1nc2sc3c(c2c2nc(-c4ccco4)nn12)CCCC3	2.1%	-8.9%	?	31.6µM*	-7.0%	-0.1%
O=C(O)COc1cccc(-c2ocnc2-c2nc(-c3ccccc3)c(-c3ccccc3)o2)c1	-3.5%	-30.0%[25.6 µM]	3.9%	11.4%	13.9%	-24.7%
CC(=O)C1=C(NC(=O)c2ccc(F)cc2)CC2C1C2(C)C (stereo not drawn)	·	·	·	·	-19.9%	·
SMILES	Caspase-1 inhib	ALOX15 inhib	TSHR ag	HEK293 cAMP cs	15-hLO-2 inh	Caspase-7 inhib
Cc1nc2ccccc2c(=O)n1NC(=O)c1c(O)c2ccccc2n(C)c1=O	-1.3%	9.3%	-4.1%	-7.3%	-16.6%	0.5%
O=c1c2ccccc2nc(-c2ccccc2)n1CCN1CCOCC1	-1.5%	0.9%	?	?	-3.0%	0.1%
O=C(O)c1ccccc1C(=O)N1CCN(c2cccc(Cl)c2)CC1	0.8%	11.4%	2.8%	7.2%	·	-3.2%
COc1ccc(C(c2nnnn2CCc2ccccc2)N2CCN(C3CCCC3)CC2)cc1OC (stereo not drawn)	1.5%	-4.4%	10.4%	18.8%	16.7%	0.1%
N#CC1=C(c2ccccc2)N=P(N2CCOCC2)(N2CCOCC2)N=C1N1CCOCC1	-0.4%	3.6%	0.4%[11.4 µM]	-4.0%	·	1.9%
C/C(NC(=O)c1ccccc1)=C1/C(=O)CC2C1C2(C)C (stereo not drawn)	-4.0%	-5.2%[11.4 µM]	?	3.98µM*	8.9%	0.1%
O=c1[nH]c2c(cc1CNCCN1CCOCC1)c(-c1cccc(F)c1)nn2-c1ccccc1	-0.5%	0.0316µM*	-1.3%	-5.8%	35.2%	·
CCCC/C=C/C(NC(=O)c1ccco1)c1ccccc1 (stereo not drawn)	-0.4%	·	?	?	1.5%	-8.8%
O=C(NC1CCCC1)C(c1ccsc1)N(Cc1ccco1)C(=O)Cc1cccs1 (stereo not drawn)	-4.9%	0.398µM*	-22.6%	-14.2%	-1.2%	-12.3%
c1ccc2c(c1)CCN(c1nc3ccccc3n3cnnc13)C2	-22.5%	-25.3%	14.4%	2.3%	-5.7%	20µM*
Clc1ccc(C(c2nnnn2C2CCCC2)N2CCSCC2)cc1 (stereo not drawn)	-1.7%	-4.3%	?	3.16µM*	-8.4%	-1.2%
CCCCCCCCC	4.0%	-8.7%	?	-36.5%	0.8%	1.3%
CC(=O)C(Sc1nc(N2CCOCC2)nc(N2CCOCC2)n1)C(=O)Nc1ccccc1 (stereo not drawn)	-16.0%	15.8µM*	2.0%	10.6%	0.8%	-23.8%
Cc1ccc2[nH]c(=O)c(CN(Cc3ccc4c(c3)OCO4)Cc3nnnn3Cc3ccco3)cc2c1	-14.6%	?	?	?	-2.2%[2.29 µM]	-11.7%
COc1ccc(C(=O)N2c3cc4c(cc3C(C)=CC2(C)C)OCO4)cc1	-2.7%	-24.5%	15.8µM*	19.4%	-4.2%	-2.2%
COc1ccc(CCn2c(-c3ccco3)nc3ccccc3c2=O)cc1OC	0.5%	3.98µM*	?	?	3.3%[2.29 µM]	-0.3%
